Among all 310,000 compounds or so, about 17,000 (5.5%) were called active. Roughly 11% stayed inconclusive and do not appear here. Calls come from the whole dose curve; as a rule, active = well fitted inhibition curve with a large enough effect; inconclusive = small, poorly fitted or top-dose-only effect, or effect the other way; inactive = no such curve, though single readings can be large or run the other way. What follows is part of a selection rich in actives, with near analogues and random picks from the rest.
Target: Nuclear receptor ROR-gamma (Mus musculus) (UniProt P51450)
Sequence (P51450 whole entry, looked up): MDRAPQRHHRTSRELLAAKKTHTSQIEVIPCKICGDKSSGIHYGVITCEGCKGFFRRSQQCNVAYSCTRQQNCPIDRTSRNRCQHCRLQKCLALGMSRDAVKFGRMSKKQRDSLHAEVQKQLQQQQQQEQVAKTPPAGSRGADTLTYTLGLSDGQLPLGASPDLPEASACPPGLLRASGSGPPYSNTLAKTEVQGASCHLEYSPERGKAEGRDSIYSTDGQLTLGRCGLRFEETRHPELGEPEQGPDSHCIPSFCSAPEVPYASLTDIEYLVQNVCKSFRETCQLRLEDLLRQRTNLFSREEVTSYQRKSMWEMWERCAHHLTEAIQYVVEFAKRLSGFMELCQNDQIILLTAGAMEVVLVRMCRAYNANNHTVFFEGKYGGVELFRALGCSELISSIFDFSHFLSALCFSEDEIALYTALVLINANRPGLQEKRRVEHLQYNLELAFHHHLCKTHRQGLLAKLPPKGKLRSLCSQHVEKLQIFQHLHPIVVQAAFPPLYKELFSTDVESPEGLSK
Experiment: qHTS for inhibitors of ROR gamma transcriptional activity; note: nearly all actives have a fitted effect of over 60% in size
Settings: Drosophila S2 Gal4-RORgamma UAS-luciferase reporter, 20 h; series mostly up to 53.6 µM
How it was run: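 ROR gamma transcriptional activity was tracked as Gal4-UAS luciferase output in stably transfected Drosophila Schneider cells, with compound added 1 hr before 700 uM copper sulfate induction and a 20 hr ambient-temperature incubation.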
% is set by controls: 0 for no effect and ±100 for the full control effect; potency is the fitted concentration of half-maximal effect.

Potency, active:
O=C(c1ccc[nH]c1=S)N1CCN(S(=O)(=O)c2ccc(Br)cc2Cl)CC1 22.4 µM
O=C(N/N=C/C=C/c1ccco1)c1cccs1 5.01 µM
C[C@H](NC(=O)c1nc[nH]c1C(=O)NCC(=O)OC(C)(C)C)C(=O)OCc1ccccc1 11.2 µM
CCc1cc(-c2n[nH]c(=S)n2CC(C)C)cs1 2.51 µM
O=C(Cc1csc(Nc2nc(=S)[nH]c3ccccc23)n1)NCCCN1CCN(c2cccc(Cl)c2)CC1 2.51 µM
CCOC(=O)c1c(NC(=S)Nc2ccccc2C)sc2c1CCC2 3.55 µM
CN(C)CCCN(C(=O)c1ccc(S(=O)(=O)N2CCCCCC2)cc1)c1nc2ccc(Br)cc2s1 2.82 µM
O=C(Nc1nc2ccccc2s1)c1ccc2c(c1)OCO2 7.94 µM
COc1cccc2sc(NNC(=O)c3nc4ccccc4s3)nc12 3.55 µM
S=c1[nH]ccn1-c1ccc(Cl)cc1 3.55 µM
Cc1cccc(-n2c(C)cc(/C=N\NC(=O)c3cccs3)c2C)c1 10 µM
Cc1ccc2sc(NNC(=O)c3ccc4c(c3)OCCO4)nc2c1C 7.94 µM

Potency, inactive:
Cc1sc2ncn(CC(=O)NCCCC(=O)NCc3ccc(F)cc3)c(=O)c2c1C
CCCc1cc(=O)oc2cc(OCC(=O)Nc3ccc(CN4CCOCC4)cc3)c(Cl)cc12
O=C(O)c1cc(S(=O)(=O)NC2CCCc3ccccc32)ccc1O (stereo not drawn)
Cc1ccc(-c2csc(NC3OC(=O)c4ccccc43)n2)cc1 (stereo not drawn)
C=CCNC(=S)N/N=C/c1ccc(OCc2ccccc2)cc1
O=c1[nH][nH]c(=O)c2cc(N3CCCC3)ccc12
O=C(CCNC(=O)C1CCN(S(=O)(=O)c2ccccc2)CC1)NC1CC1
Cc1cc(C)c(S(=O)(=O)c2cc(F)ccc2C)c(=O)[nH]1
Cn1c(C(=O)NCCc2ccsc2)cc2c(=O)n(C)c3ccccc3c21
O=C(NCc1ccc2c(c1)OCO2)C(=O)NCC1OCCN1S(=O)(=O)c1ccc(F)cc1 (stereo not drawn)
COC(=O)c1ccc(NC(=O)c2cc(Cl)ccc2OC)cc1
O=C1CCCCN1CCCC(=O)N1CCCC(Nc2ccc(F)cc2)C1 (stereo not drawn)
C=CCN1C(=O)C(Cc2cccc(Cl)c2)S/C1=N/N=C/c1ccco1 (stereo not drawn)
Cc1ccc(SCC(=O)Nc2ncc(C)s2)cc1
CCOC(=O)C1=C(c2ccccc2)NC(=O)NC1c1cc(OCC)c(O)c([N+](=O)[O-])c1 (stereo not drawn)
COc1ccc(/C=N/NC(=O)C2CC2)c(OC)c1OC
CCCCN(CCCC)CCNC(=O)CN1C(=O)COc2ccc(S(=O)(=O)N3CCOCC3)cc21
CC1=CC(C)(C)Nc2ccc(OC(=O)C(Cc3ccccc3)N3C(=O)C4CCCCC4C3=O)cc21 (stereo not drawn)
O=C(NC(=O)c1ccccc1)NC(=O)c1ccccc1
COC(=O)c1ccc(CSc2ccccc2C)o1
C=CCNC(=O)CCCOc1cccc(C)c1
O=C(NNC(=O)C(O)c1ccccc1)NC1CCCCC1 (stereo not drawn)
COc1ccc(OC)c(S(=O)(=O)n2c([N+](=O)[O-])cnc2C)c1
CN1CCN(CCCCOc2cccc3ccccc23)CC1
CCn1c(Cc2ccc(OC)cc2)nnc1SCC(=O)Nc1ccc(N2CCOCC2)cc1
Cn1c(=O)c(=O)n(C)c2cc(S(=O)(=O)CCC(=O)N3CCCCC3)ccc21
CC(=O)c1cccc(OCc2cc(C(=O)NC(C)Cc3cccnc3)no2)c1 (stereo not drawn)
CCOC(=O)c1cccc(NC(=O)CCc2nnc3ccc(N4CCOCC4)nn23)c1
COc1ccc(C(=O)N2CCCCC2C(=O)Nc2ccc(-n3nc(C)cc3C)cc2)o1 (stereo not drawn)
CCOC(=O)CSc1nc(N2CCOCC2)c2c(c1C#N)CC(C(C)C)OC2 (stereo not drawn)
S=C(c1ccccc1)N1CCCC1
Cc1c(C(=O)N/N=C/c2ccccc2)[nH]c2c([N+](=O)[O-])cccc12
COC(=O)[C@@H](Cc1ccccc1)NC(=O)NCCc1ccccc1
O=S(=O)(O)c1nc2ccccc2n1Cc1ccc(Cl)cc1
CCOC(=O)c1ccc(N2C(=O)CC(N(C)Cc3ccccc3)C2=O)cc1 (stereo not drawn)
O=C(c1ccccc1)N1N=C(c2ccccc2O)CC1c1ccc(Br)cc1 (stereo not drawn)
COc1cc(SC)ccc1C(=O)N(Cc1ccccc1)c1ccccc1
CCOc1cc(NC(=O)c2ccco2)c(OCC)cc1NC(=O)COc1ccccc1
COC(=O)c1ccc(NC(=O)c2cc3c(CO)cnc(C)c3oc2=Nc2cccc(C(N)=O)c2)cc1
CS(=O)(=O)N(CC(=O)N1CCN(Cc2ccccc2)CC1)c1ccc2c(c1)OCCO2
CCC(C)(C)n1nnnc1C(c1ccccc1OC)N1CCSCC1 (stereo not drawn)
CCOC(=O)c1c(-c2ccc(-c3ccccc3)cc2)csc1NC(=O)CCC(=O)O
NC(=O)c1ccc(NC(=O)COC(=O)C(Cc2ccccc2)NC(=O)c2ccccc2)cc1 (stereo not drawn)
Cc1noc(C)c1CCC(=O)N1CCCC(CO)(Cc2ccccc2)C1 (stereo not drawn)
CC(C(=O)c1ccc(-c2ccccc2)cc1)[n+]1cccc(Br)c1 (stereo not drawn)
Cc1cccc(N2CCN(C(=O)/C=C/c3ccco3)CC2)c1C
O=c1[nH]cnc2c1c(-c1ccccc1)cn2-c1ccc(F)cc1
Cc1ccccc1NC(=O)c1cc(S(=O)(=O)Nc2cccc(C(=O)O)c2)ccc1Cl
COc1cccc(C(=O)NNS(=O)(=O)c2ccc(F)cc2)c1
Cc1cccc(-c2c(NC(=O)c3ccco3)oc3ccc(Cl)cc3c2=O)c1
C=CCNC(=O)COc1coc(CN2CCN(Cc3ccccc3)CC2)cc1=O
CCCCCNC(=O)C1c2ccccc2Oc2ccccc21
CCn1c(SCC(=O)Nc2ccc(Br)cc2)nc2sc3c(c2c1=O)CCN(C)C3

Activity change, negative = inhibition, inactive:
NC(=O)c1oc2ccccc2c1NC(=O)Cc1ccccc1 -17.9% [at 1.91 µM]
CCOc1cc(C)c(S(=O)(=O)NCc2ccccn2)cc1C -29.6% [at 1.91 µM]
O=C(NCCNc1ccc([N+](=O)[O-])cc1Cl)c1ccccc1F -13.1% [at 1.91 µM]
